# Source: PubChem BioAssay
# The source made the active and inactive calls.
# How the values were obtained:
# [1] = tested on: Plasmodium falciparum Sir2 (PF13_0152, Sir2A); assay: pfSir2 binders on small-molecule microarrays, primary screen, biochemical, small-molecule microarray, 635 nm fluorescence (AID 1098); conditions: small-molecule microarray binding, fluorescence 635 nm; higher = more signal;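 further: score merges spot fluorescence intensity with its signal-to-noise ratio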
# [2] = small-molecule microarray binders of probe aDKK1, primary screen, biochemical, biotinylated probe, 635/667 nm fluorescence (AID 1099); conditions: higher = more signal;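 further: score merges 667nm spot fluorescence with signal to noise across triplicate slides; reference of the scale not given here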
# [3] = small-molecule microarray binders of probe aCHRDL2, primary screen, biochemical, biotinylated probe, 635/667 nm fluorescence (AID 1100); conditions: higher = more signal
# [4] = splicing luciferase reporter signal modulators, primary screen, spliceosome inhibition project, cell-based, HEK293, splice +/- reporter (AID 1101); conditions: luminescence, 24 h, higher = more signal, called active from +8 up or from −8 down;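 further: HEK293 cells carrying a splicing-competent luciferase reporter gene; test concentration not given here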
# [5] = target: Fibroblast growth factor 10 (Homo sapiens) (UniProt O15520); assay: FGF10 binders on small-molecule microarrays, primary screen, biochemical, small-molecule microarray, 635 nm fluorescence (AID 1102); conditions: FGF10 binding, fluorescence 635 nm, higher = more signal
# [6] = tested on: glycogen synthase kinase-3 (GSK3A per assay name; protocol says GSK3B); assay: GSK3 binders on small-molecule microarrays, primary screen, biochemical, small-molecule microarray, 635 nm fluorescence, GSK3A (AID 1103); conditions: small-molecule microarray binding, fluorescence 635 nm; higher = more signal; further: the record names both GSK3A and GSK3B
# [7] = target: Epidermal growth factor receptor (Homo sapiens) (UniProt P00533); assay: EGFR binders on small-molecule microarrays, primary screen, biochemical, small-molecule microarray, 635 nm fluorescence (AID 1104); conditions: EGFR binding, higher = more signal;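 further: score merges 667 nm emission intensity with spot signal to noise over triplicate slides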
# [8] = target: Follistatin-related protein 3 (Homo sapiens) (UniProt O95633); assay: FSTL3 binders on small-molecule microarrays, primary screen, biochemical, small-molecule microarray, 635 nm fluorescence (AID 1105); conditions: FSTL3 binding, higher = more signal;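 further: score merges emission near 667 nm and signal to noise per printed spot across three slides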
# [9] = target: Dickkopf-related protein 1 (Homo sapiens) (UniProt O94907); assay: DKK1 binders on small-molecule microarrays, primary screen, biochemical, small-molecule microarray, 635 nm fluorescence scan (AID 1106); conditions: DKK1 binding, higher = more signal;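 further: score merges emission near 667 nm with signal to noise over three replicate slides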
# [10] = tested on: Inhibin beta A chain (activin A); assay: INHBA (activin A) binders on microarrays, primary screen, biochemical, small-molecule microarray, 635 nm fluorescence scan (AID 1107); conditions: small-molecule microarray binding, higher = more signal;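 further: mouse activin A protein probed at 4.33 µg/mL on printed slides; score merges bound-protein fluorescence near 667 nm with spot signal-to-noise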
# Chain of Follistatin-related protein 3 (Homo sapiens) (O95633 whole entry, looked up): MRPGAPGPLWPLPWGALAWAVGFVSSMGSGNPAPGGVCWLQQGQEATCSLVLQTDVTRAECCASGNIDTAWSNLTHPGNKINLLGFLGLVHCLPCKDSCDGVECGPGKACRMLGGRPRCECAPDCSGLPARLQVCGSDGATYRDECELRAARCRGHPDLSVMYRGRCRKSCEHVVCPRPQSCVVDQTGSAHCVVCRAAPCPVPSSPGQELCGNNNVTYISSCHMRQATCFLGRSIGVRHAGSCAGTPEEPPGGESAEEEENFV
# Chain of Epidermal growth factor receptor (Homo sapiens) (P00533 whole entry, looked up): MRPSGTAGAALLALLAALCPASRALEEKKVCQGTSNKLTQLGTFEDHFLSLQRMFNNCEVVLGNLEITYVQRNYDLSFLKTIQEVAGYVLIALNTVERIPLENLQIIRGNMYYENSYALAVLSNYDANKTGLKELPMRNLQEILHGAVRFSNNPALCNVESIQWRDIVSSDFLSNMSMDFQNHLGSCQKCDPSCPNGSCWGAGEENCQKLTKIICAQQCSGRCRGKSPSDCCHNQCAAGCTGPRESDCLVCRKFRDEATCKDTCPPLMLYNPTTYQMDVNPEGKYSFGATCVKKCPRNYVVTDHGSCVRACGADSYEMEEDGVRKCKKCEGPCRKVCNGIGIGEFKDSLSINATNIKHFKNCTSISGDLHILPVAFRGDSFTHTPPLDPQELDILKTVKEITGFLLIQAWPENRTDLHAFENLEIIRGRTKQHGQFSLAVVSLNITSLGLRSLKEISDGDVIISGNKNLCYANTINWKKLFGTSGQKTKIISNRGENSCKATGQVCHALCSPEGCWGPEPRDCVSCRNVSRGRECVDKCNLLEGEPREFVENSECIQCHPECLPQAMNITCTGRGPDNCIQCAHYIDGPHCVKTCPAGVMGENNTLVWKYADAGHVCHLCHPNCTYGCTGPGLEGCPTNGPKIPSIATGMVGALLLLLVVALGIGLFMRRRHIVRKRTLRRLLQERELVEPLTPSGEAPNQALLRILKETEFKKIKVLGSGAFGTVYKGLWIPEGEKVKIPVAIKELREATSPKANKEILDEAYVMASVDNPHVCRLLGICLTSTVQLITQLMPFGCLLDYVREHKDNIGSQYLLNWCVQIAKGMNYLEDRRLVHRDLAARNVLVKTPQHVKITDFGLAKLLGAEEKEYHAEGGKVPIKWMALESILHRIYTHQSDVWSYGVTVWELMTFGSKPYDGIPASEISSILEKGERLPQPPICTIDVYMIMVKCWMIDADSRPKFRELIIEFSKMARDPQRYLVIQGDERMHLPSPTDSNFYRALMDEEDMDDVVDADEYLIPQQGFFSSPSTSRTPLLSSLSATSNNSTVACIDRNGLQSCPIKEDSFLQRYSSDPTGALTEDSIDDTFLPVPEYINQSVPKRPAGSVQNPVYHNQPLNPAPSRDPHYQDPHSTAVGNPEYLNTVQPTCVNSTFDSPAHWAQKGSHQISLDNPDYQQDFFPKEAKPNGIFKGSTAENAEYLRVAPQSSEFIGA
# Chain of Fibroblast growth factor 10 (Homo sapiens) (O15520 whole entry, looked up): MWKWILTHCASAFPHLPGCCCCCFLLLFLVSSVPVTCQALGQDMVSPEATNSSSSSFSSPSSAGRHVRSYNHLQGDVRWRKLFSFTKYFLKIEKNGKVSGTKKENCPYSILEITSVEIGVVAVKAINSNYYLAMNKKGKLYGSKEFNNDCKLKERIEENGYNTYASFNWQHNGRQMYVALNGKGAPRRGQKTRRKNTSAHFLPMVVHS
# Chain of Dickkopf-related protein 1 (Homo sapiens) (O94907 whole entry, looked up): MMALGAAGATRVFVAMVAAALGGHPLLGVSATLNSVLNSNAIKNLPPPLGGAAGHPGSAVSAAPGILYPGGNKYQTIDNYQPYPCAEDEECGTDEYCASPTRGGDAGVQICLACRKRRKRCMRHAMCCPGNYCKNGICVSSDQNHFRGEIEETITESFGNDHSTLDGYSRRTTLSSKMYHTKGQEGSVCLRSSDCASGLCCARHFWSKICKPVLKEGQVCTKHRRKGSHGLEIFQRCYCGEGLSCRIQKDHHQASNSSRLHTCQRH
SMILES,composite z-score [1],composite z-score [2],composite z-score [3],z-score [4],composite z-score [5],composite z-score [6],composite z-score [7],composite z-score [8],composite z-score [9],composite z-score [10]
CO[C@@H]1COC(=O)CC=C[C@@H](C)[C@H](OC)COC(=O)[C@@H](C)COC(=O)CC=C[C@H]1C,0.474,-0.803,-1.29,0.166 (inactive),-0.55,0.0478,0.354,0.734,1.37,1.85
O=C1CCCC=C1C(O)CCCCBr (stereo not given),1.09,0.763,0.653,-0.793 (inactive),0.404,-0.115,0.0038,1.18,0.945,1.26
CCc1cc2c(nc1CC)CCN(CCC(C)=NO[C@H](C)c1cn([C@H](CO)Cc3ccccc3)nn1)C2,0.536,-0.144,-0.0059,-0.0554 (inactive),0.0168,0.0291,0.1,0.11,0.274,1.3
CC[C@@H](c1ccccc1)n1c(=O)n2n(c1=O)[C@H]1[C@H](O)[C@@H]3O[C@@H]3C(=NOC[C@@H](O)COCc3ccco3)[C@H]1CC2,1.27,-0.455,-0.773,3.16 (inactive),0.145,-0.693,-0.264,-0.378,0.239,1.09
COC(=O)[C@H](C)NC(=O)CCC1CC(OC(=O)NCCc2ccc(F)cc2)CC2(CCCC(COC(=O)NCCC(C)C)O2)O1 (stereo not given in full),0.597,-0.185,-0.269,-1.56 (inactive),0.866,-0.102,0.0797,0.961,0.0468,0.299
C[C@@H]1CC[C@H]2C(=O)O[C@@H](COc3ccc(C(C)(C)C)cc3)CN2[C@@H]1c1ccc(Br)cc1,-0.0295,-0.339,-0.0805,-0.36 (inactive),-0.828,-0.796,-0.291,-0.964,-0.924,0.011
CCN1C(=O)[C@H]2[C@H]3[C@H](O)[C@H](O)CC(=NO[C@@H](C)c4cn([C@H](CO)Cc5ccccc5)nn4)[C@@H]3CC[C@H]2C1=O,0.774,0.262,-0.426,0.358 (inactive),0.792,0.92,0.182,1.14,0.692,-1.1
C[C@@H]1C=CCC(=O)OC[C@H]2O[C@@H](C=C[C@@H]2O)[C@H](C)C=CCC(=O)OC1,1.29,-0.594,-1.55,-0.813 (inactive),1.1,0.963,1.23,1.59,1.53,1.91
CCC=CCCC(OC(=O)c1ccc(Br)cc1)C1=CCCCC1=O (stereo not given),0.964,-0.305,0.457,0.798 (inactive),0.681,0.166,0.718,1.05,0.592,1.55
O=C(C=Cc1ccc2c(c1)OCO2)c1ccc(F)cc1,0.818,-0.136,-0.459,-0.603 (inactive),0.498,-0.296,0.549,0.801,1.52,0.239
CCOC(=O)NN=C1C[C@@H](O)[C@@H](O)[C@@H]2[C@@H]3C(=O)N(c4ccc(F)cc4F)C(=O)[C@@H]3CC[C@@H]12,0.468,-0.132,-0.364,0.428 (inactive),0.478,0.364,0.527,0.659,0.462,0.18
CCN1C(=O)[C@H]2[C@H]3[C@H](O)[C@H](O)CC(=O)[C@@H]3CC[C@H]2C1=O,0.677,-0.22,-0.478,-0.0387 (inactive),0.492,0.692,0.555,0.688,0.396,-0.167
CCOC(=O)[C@H](CC(C)C)NC(=O)CCC1CC(OC(=O)NCc2ccc3c(c2)OCO3)CC2(CCCC(COC(=O)NCC3CCCCC3)O2)O1 (stereo not given in full),0.74,-0.209,-0.62,-0.266 (inactive),0.651,0.532,0.379,1.22,0.681,-0.0703
CO[C@@H]1C=CCC(=O)N2CCC[C@H]2C(=O)OC[C@@H](C)C(=O)OC[C@H]1C,1.1,-0.21,-0.822,-0.497 (inactive),0.441,0.484,0.521,1.44,1.43,0.163
CCCNC(=O)OC[C@H]1O[C@H](CCON=C(C)CCN2CCc3nc(CC)c(CC)cc3C2)C=C[C@@H]1Oc1ccc(OC)cc1,0.865,-0.231,-0.163,-1.02 (inactive),-0.423,-0.687,0.159,0.125,0.192,0.886
COc1cccc([C@H]2Oc3ccc(OC)cc3C(=NOC[C@@H](O)[C@H]3O[C@@H]4OC(C)(C)O[C@@H]4[C@H]3O)[C@@H]2O)c1,0.0732,-0.389,-0.511,-0.106 (inactive),0.654,0.315,0.35,0.492,0.548,-0.326

SMILES,composite z-score [1],composite z-score [2],composite z-score [3],z-score [4],composite z-score [5],composite z-score [6],composite z-score [7],composite z-score [8],composite z-score [9],composite z-score [10]
C=CC[C@@H]1C=C[C@H](ON=C(C)CCC(=O)OC[C@H]2O[C@H](c3ccccc3)C=C[C@@H]2Oc2ccc(OC)cc2)[C@@H](CO)O1,0.892,-0.347,-0.524,-0.393 (inactive),-0.196,-0.855,-0.382,-0.532,0.0305,0.837
CCOC(=O)[C@H](CC(C)C)NC(=O)CCC1CC(OC(=O)NCc2cccc3ccccc23)CC2(CCCC(COC(=O)NCc3cccc(C(F)(F)F)c3)O2)O1 (stereo not given in full),0.0007,-0.167,-0.346,-0.349 (inactive),0.475,0.362,0.508,0.346,0.491,-0.0188
COCCNC(=O)OCC1CCCC2(CC(OC(=O)NCc3ccc4c(c3)OCO4)CC(CCC(=O)N[C@@H](C)C(=O)OC)O2)O1 (stereo not given in full),0.742,-0.205,-0.634,0.442 (inactive),0.696,0.953,0.696,1.31,0.518,0.0253
CCOC(=O)[C@H](Cc1ccccc1)NC(=O)CCC1CC(OC(=O)NCc2cccc3ccccc23)CC2(CCCC(COC(=O)NCC(c3ccccc3)c3ccccc3)O2)O1 (stereo not given in full),0.812,0.127,-0.464,-1.21 (inactive),0.684,0.588,0.356,0.501,0.37,0.0413
O=C1[C@H]2[C@H]3[C@H](O)[C@H](O)CC(=NOC[C@@H](O)COCc4ccco4)[C@H]3CC[C@H]2C(=O)N1Cc1ccccc1,0.467,-0.49,-0.964,-0.907 (inactive),0.378,0.0077,0.522,0.404,0.901,0.764
COc1ccc(C#C[C@@H]2C=C[C@H](OC(C)=O)[C@@H](COC(C)=O)O2)cc1,0.647,-0.174,-0.289,-0.613 (inactive),0.465,0.185,0.586,0.842,0.476,1.18
COC(=O)CC=C[C@@H](C)[C@@H](C=NO[C@@H]1O[C@H](COC(C)=O)[C@@H](OC(C)=O)[C@H](OC(C)=O)[C@H]1OC(C)=O)NS(=O)(=O)c1ccc(C)cc1,-0.119,-0.268,-0.645,-0.15 (inactive),0.626,-0.448,0.504,-0.212,0.833,-1.58
CCOC(=O)NN=C1C[C@@H](O)[C@@H](O)[C@@H]2[C@@H]3C(=O)N(Cc4ccccc4)C(=O)[C@@H]3CC[C@H]12,0.245,-0.259,-0.301,-1.14 (inactive),-0.0919,-0.435,0.242,0.0487,0.615,-0.0924
CC(C)=CCCC(C)=CCON=C1C[C@@H](O)[C@@H](O)[C@@H]2[C@@H]3C(=O)N(C(C)(C)C)C(=O)[C@@H]3CC[C@@H]12,0.263,0.0156,-0.046,-0.0767 (inactive),0.313,0.426,0.619,0.51,0.18,0.231
COc1ccc(O[C@H]2C=C[C@@H](c3ccccc3)O[C@@H]2CON=C2[C@H]3CCn4c(=O)n(-c5ccccc5)c(=O)n4[C@H]3[C@H](O)[C@@H]3O[C@H]23)cc1,0.393,0.214,-0.224,1.09 (inactive),0.464,0.417,0.318,0.584,0.288,0.338
C=Cc1ccc([C@H]2N[C@H](C(=O)O)CC[C@@H]2C)cc1,-0.642,0.178,0.02,0.0747 (inactive),0.741,-0.88,0.14,0.505,0.723,0.363
O=C1C[C@@H](O)[C@@H](O)[C@@H]2[C@@H]3C(=O)N(Cc4ccc5c(c4)OCO5)C(=O)[C@@H]3CC[C@H]12,0.063,-0.312,-0.406,1.03 (inactive),0.309,0.7,0.368,0.703,0.593,0.128
CC(C)=NO[C@H](C)c1cn([C@H](CO)Cc2ccccc2)nn1,0.618,-0.309,-0.113,1 (inactive),0.443,-0.122,0.17,-0.275,0.291,0.576
CO[C@H](C1CCCCC1)[C@H](C)C=CCC(=O)OCCCc1ccccc1,-0.023,-0.38,-0.708,-0.0118 (inactive),0.227,-0.518,0.471,0.201,0.287,0.332
C[C@H]1CC[C@H]2C(=O)O[C@H](COc3ccc(C(C)(C)C)cc3)CN2[C@@H]1c1ccc(Br)cc1,0.926,-0.143,-0.0663,0.134 (inactive),0.0311,0.102,-0.0022,-0.156,-0.189,0.0563
